ALOX12 inh: inhibitors of human 12S-lipoxygenase ALOX12 | P18054 | purified 12hLO, xylenol orange hydroperoxide absorbance | Potency, µM (series often up to 108 µM), for inactives: at the top dose activity change, negative = inhibition, hits mostly inhibitors | 580,000 compounds, 1.1% hits; further: potency means the concentration at half of the fitted maximal effect; on the % scale 0 is the no-effect control and ±100 the full control effect
Target sequence (P18054 whole entry, looked up): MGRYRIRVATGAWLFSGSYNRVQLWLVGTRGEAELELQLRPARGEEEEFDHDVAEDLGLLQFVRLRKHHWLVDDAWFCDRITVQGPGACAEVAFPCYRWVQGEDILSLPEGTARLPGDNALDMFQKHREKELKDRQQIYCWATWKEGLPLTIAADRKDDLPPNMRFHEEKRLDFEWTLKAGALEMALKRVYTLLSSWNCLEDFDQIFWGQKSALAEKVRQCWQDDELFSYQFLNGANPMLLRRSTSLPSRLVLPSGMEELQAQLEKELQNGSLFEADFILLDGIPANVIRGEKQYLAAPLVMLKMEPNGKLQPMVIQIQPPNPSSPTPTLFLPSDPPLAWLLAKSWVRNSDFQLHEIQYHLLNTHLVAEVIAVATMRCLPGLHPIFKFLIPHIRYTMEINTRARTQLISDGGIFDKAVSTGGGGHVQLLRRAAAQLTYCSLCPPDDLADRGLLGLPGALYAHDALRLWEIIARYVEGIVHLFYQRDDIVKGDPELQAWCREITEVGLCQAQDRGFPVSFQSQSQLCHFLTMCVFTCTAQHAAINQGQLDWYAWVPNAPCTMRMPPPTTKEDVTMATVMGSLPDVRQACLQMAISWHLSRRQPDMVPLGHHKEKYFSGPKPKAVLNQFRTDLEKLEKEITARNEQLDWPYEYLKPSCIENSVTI
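Purified human 12hLO at 150 nM in 25 mM Hepes, 0.01% Triton X-100, pH 7.0, preincubated 15 min at room temperature with compound. Reaction started with 40 uM arachidonic acid, 30 min at room temperature. Hydroperoxide measured by Fe-xylenol orange, 573/405 nm absorbance ratio.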
POLK inh: blocks human DNA polymerase kappa activity; Potency, µM (top dose mostly 107 µM), inactives show at the highest dose activity, negative = inhibition, hits mostly inhibitors; purified Pol kappa, fluorescent DNA synthesis assay, 10 min; AID 588579; 400,000 compounds, 0.53% hits; further: potency means the concentration at half of the fitted maximal effect; on the % scale 0 is the no-effect control and ±100 the full control effect
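Inhibition of 10 nM Pol kappa is measured by a fluorescent read-out at 0 and 10 min following addition of 50 nM substrate (final), with a 15-min room-temperature compound preincubation.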
PI5P4Ka inh: blocks human PI5P4K alpha kinase activity. PI5P4Kalpha enzyme, ADP-Glo luminescence, 60 min; hits give low values. 330,000 compounds, 1.2% hits. P48426. max response, %; active means max response of -50% or lower; inconclusive means between -30% and -50%; inactive means -30% or higher; further: value at the top dose of about 77 µM; on the % scale 0 is the no-effect control and ±100 the full control effect
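Controls without substrate or without enzyme flank wells where PI5P4Kalpha converts substrate using 5 microM ATP (final). Incubation lasts 60 minutes at room temperature; ADP formed is read by ADP-Glo luminescence.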
POLH inh: blocks human DNA polymerase eta activity | Q9Y253 | recombinant Pol eta, fluorescent DNA replication assay | Potency, µM (highest dose often 114 µM), for inactives: top-dose activity change, negative = inhibition, hits mostly inhibitors | 390,000 compounds, 1.2% hits | AID 588591; further: potency means the concentration at half of the fitted maximal effect; on the % scale 0 is the no-effect control and ±100 the full control effect
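Fluorescent replication assay: 50 nM final substrate added after a 15 min room-temperature compound preincubation with 10 nM enzyme. Signal taken at 0 min and again at 10 min.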
POLB inh: DNA polymerase beta (human) inhibition | P06746 | Pol beta primer extension/strand displacement, fluorescence kinetic | Potency, µM (doses to about 114 µM), inactives show top-dose activity change, negative = inhibition, most hits filed as inhibitors | 340,000 compounds, 1.3% hits | AID 485314; further: potency means the concentration at half of the fitted maximal effect; on the % scale 0 is the no-effect control and ±100 the full control effect
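Curves were derived by four-parameter Hill fits of normalized qHTS data. The kinetic fluorescent primer-extension read was taken at 0 and 10 min after 50 nM substrate, following a 15 min room-temperature preincubation of 10 nM enzyme with compounds.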
Pol iota inh: DNA polymerase iota (human) inhibition. Q9UNA4. Pol iota fluorescent replication assay, 10 min. Potency, µM (series often up to 115 µM), for the others: top-dose activity, negative = inhibition, actives largely listed as inhibitors. 390,000 compounds, 1% hits; further: potency means the concentration at half of the fitted maximal effect
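Fluorescent replication assay read twice, at 0 min and 10 min after adding 50 nM (final) substrate. Enzyme (10 nM) and compounds were first incubated 15 min at room temperature; enzyme-free buffer wells were negative controls.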
Starred values were filed as active, the others as inactive; ? = inconclusive; · = no result given; [ ] = remark or other dose. This is a sample that favours compounds with a hit; in the whole collection about 2.9% have one here. Unless noted, the call rests on the fitted dose curve; in most records, active means well fitted inhibition curve with a large enough effect; inconclusive means small, poorly fitted or top-dose-only effect, or another doubt; inactive means no such curve, though single readings can be large or run the other way.

SMILES	ALOX12 inh	POLK inh	PI5P4Ka inh	POLH inh	POLB inh	Pol iota inh
CC(=O)Nc1cccc(/C(C)=N/Nc2ccc(S(=O)(=O)Nc3ccccc3C(=O)O)cc2[N+](=O)[O-])c1	?	-13.3%	-72.3*	22.4µM*	·	?
CCCOc1ccc(C(=O)N(Cc2ccco2)Cc2ccco2)cc1	-18.3%	-5.8%	·	?	8.6%	-0.6%
COc1cc(Cl)cc(C(c2c(C(=O)O)[nH]c3ccccc23)c2c(C(=O)O)[nH]c3ccccc23)c1O	15.8µM*	?	-5.3	?	89.1µM*	?
CC1(C(=O)OCC(=O)Nc2nc(-c3ccc(F)c(F)c3)cs2)CC1(Cl)Cl (configuration not stated)	56.2µM*	-8.1%	1.0	?	-1.1%	0.9%
O=C(O)c1ccc2c(c1)C(=O)N(Cc1ccc3c(c1)OCO3)C2=O	-10.9%	-11.2%	0.6	-3.7%	-18.6%	?
Nc1nccnc1C(=O)NCCc1ccc(C(F)(F)F)cc1	-25.5%	·	·	·	·	·
CCc1ccc(Nc2n[n+](-c3ccccc3)c(-c3ccc(N(CC)CC)cc3)s2)cc1	39.8µM*	4.5%	-58.8*	-10.0%	4.3%	?
Cc1ccc(CNC(=O)c2c(-c3ccccc3Cl)noc2C)cc1	9.3%	-10.9%	2.6	-5.1%	21.8%	-10.1%
CC(C)c1ccc(C2CC(c3ccc(Br)cc3)=NN2C(N)=S)cc1 (configuration not stated)	44.7µM*	-19.3%	2.7	-14.1%	-8.2%	10.5%
CCOC(=O)C1(Cc2ccc(F)cc2F)CCCN(S(=O)(=O)c2c(C)noc2C)C1 (configuration not stated)	34.8%	·	·	·	·	·
O=C1c2ccccc2C(=O)c2c(O)ccc(O)c21	-6.7%	·	·	·	·	·
Cc1noc(-c2ccc3c(c2)OCO3)c1C(=O)NCCSCc1ccccc1	20µM*	·	·	·	·	·
Cc1ccccc1N=Cc1cccc(O)c1O	·	10µM*	?	?	3.55µM*	?
Cc1cc2c(c(=O)n1CCN(C)C)C(c1cccc(Br)c1)C(C#N)=C(N)O2 (configuration not stated)	-16.3%	·	·	·	·	·
COc1ncccc1CNC[C@H]1Cn2c(-c3ccc(Cl)cc3)cnc2CO1	30.9%[176 µM]	·	·	·	·	·
N#Cc1cc(N)cc(I)c1	6.7%	·	·	·	·	·
CC12C(=O)N(c3nccs3)C(=O)C1C1C=CC2C1 (configuration not stated)	4.2%	-27.5%	-28.8	28.2µM*	31.6µM*	89.1µM*
COC(=O)c1sccc1S(=O)(=O)NC(C)C1CCCO1 (configuration not stated)	-4.6%	·	·	·	·	·
COC(=O)c1ccc(COC(=O)c2cccc3ccccc23)cc1	-25.8%	·	·	·	·	·
CN(C(=O)CCc1ncc(-c2ccccc2F)o1)C1CCS(=O)(=O)C1 (configuration not stated)	-6.9%	·	·	·	·	·
O=C(Cc1ccccc1)Nc1ccc(N2CCOCC2)c(Cl)c1	1.8%	·	·	·	·	·
C/C(=N/NC(=O)C1CC1)c1ccc(Cl)c(Cl)c1Cl	41.7%	·	·	·	·	·
ON=Cc1ccnc2ccccc12	3.3%	·	8.1	0.0%	·	·
CCN(CC)CCOc1ccc(Br)cc1	?	-10.0%	·	-0.9%	3.8%	18.2%
O=C1N/C(=N/Nc2ccccc2)S/C1=C\c1ccccc1	5.62µM*	-9.7%	?	?	-20.2%	?
SMILES	ALOX12 inh	POLK inh	PI5P4Ka inh	POLH inh	POLB inh	Pol iota inh
CC(=O)Nc1ccc(-c2ccc3nnc(C)n3n2)cc1	-1.6%	0.3%	-4.0	-15.4%	19.4%	50.6%
CCOC(=O)C1=C(C)Nc2nc(=S)[nH]n2C1c1ccc(Cl)cc1 (configuration not stated)	?	-1.3%	-60.0*	1.5%	-1.2%	-13.3%
COc1cc(Cl)c(C)cc1NC(=O)CCn1c(=O)c2cccn2c2cccnc21	-18.9%	2.9%	·	79.4µM*	13.2%	1.8%
O=C(COc1ccccc1)Nc1c(C(=O)c2ccc3c(c2)OCCO3)oc2ccccc12	26.6%	·	·	·	·	·
CCC1(c2ccccc2)NC(=S)N(c2cccc(C)c2C)N1 (configuration not stated)	25.1µM*	-7.1%	-4.0	-17.6%	1.5%	86.2%
C/C(=N\NC(=O)c1ccn(C)n1)c1ccc(NC(=O)c2cccc(F)c2)cc1	4.47µM*	-12.0%	0.4	-5.1%	?	5.6%
CC1(c2ccccc2)N(Cc2ccccc2)C(=O)OC12CCN(C(=O)Cc1ccc(O)cc1)CC2 (configuration not stated)	18.8%	·	·	·	·	·
CC(Cc1ccccc1)=NNS(=O)(=O)c1ccc([N+](=O)[O-])cc1	20µM*	0.0%	0.5	-7.9%	·	6.0%
O=c1c2ccccc2oc2ccc(-c3ccoc3)cc12	·	?	·	·	·	14.1µM*
CC(=O)c1cccc(S(=O)(=O)Oc2ccc3c(C(F)(F)F)cc(=O)oc3c2)c1	10.3%	·	·	·	·	·
O=C(NCc1ccco1)c1cccn2c(=O)c3cc4ccccc4cc3nc12	·	·	·	·	14.1µM*	·
Cc1cc2sc3ccccc3c(=O)c2c(C)c1O	-15.9%	-11.8%	1.9	-16.7%	50.1µM*	?
CC1CC(O)C(C)N(C)C1 (configuration not stated)	-1.6%	·	·	·	·	·
CC(C)(C)c1nnc2sc(SC/C(O)=C(\C#N)c3nc4ccccc4[nH]3)nn2c1=O	0.0%	-16.6%	?	20µM*	-20.9%	-25.6%
O=C1c2ccccc2C(=O)N1c1cccc(-c2csc(Nc3ccc4c(c3)OCO4)n2)c1	·	·	·	·	28.2µM*	·
C/C(=N/NC(=O)CNC(=O)CCc1ccccc1)c1ccc(Cl)cc1	196.3%	-12.9%	-0.6	6.5%	-1.2%	117.1%
O=C(O)c1cc([N+](=O)[O-])ccc1N1CCCCC1	-28.8%	-12.7%	0.7	-12.6%	-0.3%	-1.6%
CCOC(=O)N1CCN(C(=O)CSCc2nc(-c3ccccc3C)oc2C)CC1	0.0%	-10.7%	·	-7.0%	-0.8%	8.3%
O=C1C=C(NCC23CC4CC(CC(C4)C2)C3)C2(CCCCC2)O1	12.5%	·	·	·	·	·
CC(C)n1c(=O)[nH]c2ccccc21	8.6%	-5.1%	·	-12.3%	36.0%	18.9%
S=c1[nH]nc(SCc2ccccc2)c2[nH]cnc12	?	-11.4%	?	-4.4%	·	11.9%
O=C1S/C(=C/c2ccc(N3CCOCC3)o2)C(=O)N1Cc1ccc(F)cc1	10µM*	-23.2%	-7.4	6.3%	12.0%	1.5%
O=C(CSC1=NC(=O)C(c2ccccc2)C(=O)N1)Nc1ccccc1[N+](=O)[O-] (configuration not stated)	-24.9%	?	-22.0	50.1µM*	?	?

Screening data deposited in PubChem by National Center for Advancing Translational Sciences (NCATS).
